Measured values: the supplement of paper PMC10849652
The full data set covers some 7,900 targets. This sample favours those with a hit. About 0.6% of all pairs of compound and target were hits.

Each target was assayed with c1cn2cc(-c3ccc4cn[nH]c4c3)nc(Nc3ccc(N4CCOCC4)cc3)c2n1 [entospletinib] (assay: log2 fold change, soluble protein after heating vs DMSO (PISA); higher = thermal stabilisation; K562 cells, 10 uM, 30 min; active = over 0.2 and 3.5 SD of the protein, either way, in both replicates (recomputed)).
Summary of the method: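 Values are thermal stability changes relative to control samples and are taken from duplicates. They are stated as log2 fold changes. Before quantification by TMTpro 16plex LC-MS/MS with equalised channel sums, K562 cells at 2×10^6 cells/mL were treated with 10 μM compound for 30 min, heated in aliquots for 3 min across 48°C-58°C, pooled, extracted in PBS with 0.5% NP-40 at 4°C, and centrifuged at 21,000xg for 90 min to give the soluble supernatant.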

Sequence of UniProt P35670 (P35670 whole entry, looked up): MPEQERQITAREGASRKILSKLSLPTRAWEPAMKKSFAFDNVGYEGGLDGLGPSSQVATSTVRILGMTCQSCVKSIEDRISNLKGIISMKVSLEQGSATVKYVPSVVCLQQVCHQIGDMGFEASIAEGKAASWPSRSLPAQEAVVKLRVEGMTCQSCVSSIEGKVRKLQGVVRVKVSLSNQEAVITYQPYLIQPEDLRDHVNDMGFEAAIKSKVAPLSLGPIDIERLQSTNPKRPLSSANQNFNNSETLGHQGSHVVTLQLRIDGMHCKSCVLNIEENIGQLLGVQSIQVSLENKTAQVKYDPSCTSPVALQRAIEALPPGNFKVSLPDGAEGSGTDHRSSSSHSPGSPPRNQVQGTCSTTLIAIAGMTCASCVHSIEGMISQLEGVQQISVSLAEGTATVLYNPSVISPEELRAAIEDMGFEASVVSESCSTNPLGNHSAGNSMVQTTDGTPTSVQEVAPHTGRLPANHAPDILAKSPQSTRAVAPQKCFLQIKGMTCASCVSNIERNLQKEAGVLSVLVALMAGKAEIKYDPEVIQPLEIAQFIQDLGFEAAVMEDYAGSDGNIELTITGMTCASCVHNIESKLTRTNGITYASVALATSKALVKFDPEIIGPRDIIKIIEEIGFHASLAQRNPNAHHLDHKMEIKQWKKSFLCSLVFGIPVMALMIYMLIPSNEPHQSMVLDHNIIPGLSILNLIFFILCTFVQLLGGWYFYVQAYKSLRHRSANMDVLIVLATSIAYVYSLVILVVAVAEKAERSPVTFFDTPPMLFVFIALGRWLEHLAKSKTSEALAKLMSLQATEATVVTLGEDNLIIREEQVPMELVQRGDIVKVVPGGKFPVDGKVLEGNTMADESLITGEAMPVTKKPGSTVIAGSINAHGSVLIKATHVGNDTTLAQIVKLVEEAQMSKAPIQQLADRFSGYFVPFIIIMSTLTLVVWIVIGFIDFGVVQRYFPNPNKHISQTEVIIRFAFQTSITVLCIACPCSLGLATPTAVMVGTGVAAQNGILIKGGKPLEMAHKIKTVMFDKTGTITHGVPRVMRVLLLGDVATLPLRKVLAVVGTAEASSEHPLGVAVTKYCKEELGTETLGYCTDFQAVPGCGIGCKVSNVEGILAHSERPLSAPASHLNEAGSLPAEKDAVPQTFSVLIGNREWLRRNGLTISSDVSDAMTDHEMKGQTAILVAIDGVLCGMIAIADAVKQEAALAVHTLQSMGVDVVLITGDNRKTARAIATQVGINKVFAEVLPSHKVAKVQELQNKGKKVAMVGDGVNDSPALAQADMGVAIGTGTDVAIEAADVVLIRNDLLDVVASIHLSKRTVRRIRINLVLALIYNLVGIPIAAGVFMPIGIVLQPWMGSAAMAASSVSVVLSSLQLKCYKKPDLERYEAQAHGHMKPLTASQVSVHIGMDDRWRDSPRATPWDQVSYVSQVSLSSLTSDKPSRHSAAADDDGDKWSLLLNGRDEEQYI
Sequence of UniProt P02749 (P02749 whole entry, looked up): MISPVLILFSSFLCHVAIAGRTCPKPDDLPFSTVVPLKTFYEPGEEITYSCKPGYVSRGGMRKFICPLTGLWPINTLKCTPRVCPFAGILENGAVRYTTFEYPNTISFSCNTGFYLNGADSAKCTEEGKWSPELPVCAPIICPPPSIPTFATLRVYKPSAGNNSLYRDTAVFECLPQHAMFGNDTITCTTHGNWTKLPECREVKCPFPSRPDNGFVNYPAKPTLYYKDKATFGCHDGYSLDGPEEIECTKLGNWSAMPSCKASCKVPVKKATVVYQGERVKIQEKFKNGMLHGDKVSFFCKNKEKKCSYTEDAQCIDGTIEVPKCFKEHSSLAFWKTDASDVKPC
Sequence of UniProt Q9BX63 (Q9BX63 whole entry, looked up): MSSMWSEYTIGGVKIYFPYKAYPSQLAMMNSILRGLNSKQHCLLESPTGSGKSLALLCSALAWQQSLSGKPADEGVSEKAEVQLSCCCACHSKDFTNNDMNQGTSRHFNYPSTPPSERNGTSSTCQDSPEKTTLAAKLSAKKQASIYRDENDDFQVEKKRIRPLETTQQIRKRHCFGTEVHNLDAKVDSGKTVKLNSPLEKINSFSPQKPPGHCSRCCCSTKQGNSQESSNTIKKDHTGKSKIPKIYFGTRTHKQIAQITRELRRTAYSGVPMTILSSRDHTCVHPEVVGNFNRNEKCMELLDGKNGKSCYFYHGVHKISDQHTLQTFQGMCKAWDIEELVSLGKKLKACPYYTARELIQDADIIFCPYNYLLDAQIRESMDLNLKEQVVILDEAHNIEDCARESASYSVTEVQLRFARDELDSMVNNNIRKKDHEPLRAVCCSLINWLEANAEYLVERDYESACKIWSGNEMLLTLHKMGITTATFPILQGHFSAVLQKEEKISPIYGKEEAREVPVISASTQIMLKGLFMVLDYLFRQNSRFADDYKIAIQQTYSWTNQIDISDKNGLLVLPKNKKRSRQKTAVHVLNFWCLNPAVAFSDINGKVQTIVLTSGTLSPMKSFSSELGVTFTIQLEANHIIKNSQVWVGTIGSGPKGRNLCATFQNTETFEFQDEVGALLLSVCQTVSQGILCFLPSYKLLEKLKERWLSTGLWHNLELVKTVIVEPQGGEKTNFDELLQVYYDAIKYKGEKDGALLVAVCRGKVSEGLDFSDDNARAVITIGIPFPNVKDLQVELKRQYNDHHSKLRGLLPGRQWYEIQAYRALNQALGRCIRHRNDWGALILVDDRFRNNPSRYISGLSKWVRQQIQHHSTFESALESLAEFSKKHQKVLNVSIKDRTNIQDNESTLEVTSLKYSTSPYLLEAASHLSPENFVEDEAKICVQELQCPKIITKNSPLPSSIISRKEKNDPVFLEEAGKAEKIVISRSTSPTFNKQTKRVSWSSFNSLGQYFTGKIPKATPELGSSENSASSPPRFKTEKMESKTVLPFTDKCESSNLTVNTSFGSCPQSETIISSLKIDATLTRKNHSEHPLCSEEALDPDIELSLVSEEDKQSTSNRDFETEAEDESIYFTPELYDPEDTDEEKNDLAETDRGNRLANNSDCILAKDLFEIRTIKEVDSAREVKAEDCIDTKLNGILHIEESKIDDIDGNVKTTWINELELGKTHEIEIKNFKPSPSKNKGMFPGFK
Sequence of UniProt O14965 (O14965 whole entry, looked up): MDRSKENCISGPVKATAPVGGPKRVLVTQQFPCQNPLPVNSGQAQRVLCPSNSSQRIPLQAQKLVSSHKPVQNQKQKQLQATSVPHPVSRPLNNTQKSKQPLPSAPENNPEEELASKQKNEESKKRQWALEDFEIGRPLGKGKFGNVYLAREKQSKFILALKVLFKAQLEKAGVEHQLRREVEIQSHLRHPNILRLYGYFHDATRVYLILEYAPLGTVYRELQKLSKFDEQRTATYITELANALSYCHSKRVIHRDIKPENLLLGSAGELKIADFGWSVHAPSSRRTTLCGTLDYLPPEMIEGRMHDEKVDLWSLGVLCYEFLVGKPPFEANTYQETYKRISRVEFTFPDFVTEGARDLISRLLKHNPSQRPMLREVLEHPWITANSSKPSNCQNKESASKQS
Sequence of UniProt Q9H8Y5 (Q9H8Y5 whole entry, looked up): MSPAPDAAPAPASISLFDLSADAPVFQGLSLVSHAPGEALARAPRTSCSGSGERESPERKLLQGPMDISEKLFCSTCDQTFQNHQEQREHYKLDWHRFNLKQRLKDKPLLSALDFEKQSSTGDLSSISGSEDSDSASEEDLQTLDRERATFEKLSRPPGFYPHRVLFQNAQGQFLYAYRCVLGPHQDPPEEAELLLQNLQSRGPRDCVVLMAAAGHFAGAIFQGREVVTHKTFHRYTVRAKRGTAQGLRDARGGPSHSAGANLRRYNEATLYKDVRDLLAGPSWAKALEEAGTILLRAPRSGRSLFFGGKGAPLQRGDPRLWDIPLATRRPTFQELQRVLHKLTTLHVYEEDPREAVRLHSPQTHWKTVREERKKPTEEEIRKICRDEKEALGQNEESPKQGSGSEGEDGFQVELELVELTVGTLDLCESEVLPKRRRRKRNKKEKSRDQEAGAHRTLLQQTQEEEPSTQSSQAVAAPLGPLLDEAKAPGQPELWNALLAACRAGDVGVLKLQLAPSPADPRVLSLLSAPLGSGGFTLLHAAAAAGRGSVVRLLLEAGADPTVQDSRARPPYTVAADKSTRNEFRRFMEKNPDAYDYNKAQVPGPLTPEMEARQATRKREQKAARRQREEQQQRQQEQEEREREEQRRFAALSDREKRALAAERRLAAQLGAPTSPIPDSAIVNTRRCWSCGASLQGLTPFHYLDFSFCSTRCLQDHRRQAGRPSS
Sequence of UniProt Q96BI3 (Q96BI3 whole entry, looked up): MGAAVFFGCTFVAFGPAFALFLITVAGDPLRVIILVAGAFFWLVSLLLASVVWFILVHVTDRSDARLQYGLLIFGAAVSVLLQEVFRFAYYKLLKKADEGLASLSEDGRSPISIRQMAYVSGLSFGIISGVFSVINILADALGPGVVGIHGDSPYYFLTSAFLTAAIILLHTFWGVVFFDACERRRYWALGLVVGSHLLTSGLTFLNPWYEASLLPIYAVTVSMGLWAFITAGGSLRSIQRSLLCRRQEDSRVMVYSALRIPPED
Sequence of UniProt Q8N6T3 (Q8N6T3 whole entry, looked up): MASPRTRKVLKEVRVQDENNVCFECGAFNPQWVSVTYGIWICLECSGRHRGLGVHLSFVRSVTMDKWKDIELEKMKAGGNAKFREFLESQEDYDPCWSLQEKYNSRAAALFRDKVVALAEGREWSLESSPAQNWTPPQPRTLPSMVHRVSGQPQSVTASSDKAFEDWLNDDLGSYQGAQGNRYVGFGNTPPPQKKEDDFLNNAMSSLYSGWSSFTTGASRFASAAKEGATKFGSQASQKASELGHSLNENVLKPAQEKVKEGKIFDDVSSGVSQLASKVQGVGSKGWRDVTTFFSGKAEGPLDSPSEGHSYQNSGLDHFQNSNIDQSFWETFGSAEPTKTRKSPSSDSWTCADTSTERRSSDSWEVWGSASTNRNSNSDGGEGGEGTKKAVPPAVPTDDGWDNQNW
Sequence of UniProt O00244 (O00244 whole entry, looked up): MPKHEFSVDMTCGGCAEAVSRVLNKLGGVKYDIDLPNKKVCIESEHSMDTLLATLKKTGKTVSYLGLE

log2 fold change, inactive:
ALDH2 (UniProt P05091) -0.025, AP2A2 isoform 2 (UniProt O94973) 0.059, BMP2K (UniProt Q9NSY1) 0.157, BRIP1 (UniProt Q9BX63) -0.055, APLP2 (UniProt Q06481) -0.009, APOB (UniProt P04114) 0.04, AP4S1 (UniProt Q9Y587) 0.039, ACOX3 (UniProt O15254) 0.056, BOP1 (UniProt Q14137) -0.063, ABHD11 (UniProt Q8NFV4) 0.006, BRAF (UniProt P15056) 0.035, ANKZF1 (UniProt Q9H8Y5) 0.006, ACADM isoform 2 (UniProt P11310) -0.001, ALG3 (UniProt Q92685) 0.049, ATF1 (UniProt P18846) -0.006, ABCA4 (UniProt P78363) -0.079, ATP7B (UniProt P35670) 0.012, AKR1C3 (UniProt P42330) -0.011, ACVR1 (UniProt Q04771) -0.053, ATAD1 (UniProt Q8NBU5) 0.022, ACP1 isoform 2 (UniProt P24666) 0.052, ADPRHL2 (UniProt Q9NX46) 0.024, ARFGAP1 (UniProt Q8N6T3) -0.032, ATOX1 (UniProt O00244) -0.005, ABHD16A (UniProt O95870) 0.002, AURKA (UniProt O14965) 0.282, AAMP (UniProt Q13685) 0.063, BCL9L (UniProt Q86UU0) -0.027, APH1A (UniProt Q96BI3) -0.084, ATG4B isoform 2 (UniProt Q9Y4P1) 0.11, APOH (UniProt P02749) 0.206, ACAD9 (UniProt Q9H845) 0.02, ATG9A (UniProt Q7Z3C6) -0.025, ATP13A2 (UniProt Q9NQ11) -0.115, ALG14 (UniProt Q96F25) -0.063, BPHL (UniProt Q86WA6) -0.01, ATP6V0A2 (UniProt Q9Y487) 0.009, AGPAT1 (UniProt Q99943) -0.037, ATP11A (UniProt P98196) 0.158
